This is part of a sample that, as a whole, favours compounds with a hit. Of some 79,000 tested, about 15% had one in any assay. The source made the active and inactive calls. No stated cut-off is given here; in the data, active means growth inhibition above about 70%; inactive means the rest.
Columns and labels:
[1] = NCI Yeast Anticancer Drug Screen. Data for the rad52 strain (AID 147);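 further: 0% = growth of vehicle-treated control cultures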; conditions: S. cerevisiae rad52 mutant growth inhibition, hits give high values
Summary of the method: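 Inhibition of yeast growth, referenced to vehicle controls, was the measured output for a strain with defective DNA damage repair.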

[2] = NCI Yeast Anticancer Drug Screen. Data for the wt1 strain (AID 149);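 further: 0% = growth of vehicle-treated wt1 cultures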; conditions: S. cerevisiae wt1 strain (SPY 50644) growth inhibition, hits give high values
Summary of the method: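 wt1 strain grown with compound or vehicle; inhibition taken from the growth difference.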

[3] = NCI Yeast Anticancer Drug Screen. Data for the rad50EPP+ strain (AID 151);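 further: 0% = growth of vehicle-treated control cultures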; conditions: S. cerevisiae rad50 mutant strain, hits give high values
Summary of the method: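 Genetically defined yeast (rad50EPP+, DNA damage repair alteration) is grown with compound, and inhibition of growth is expressed relative to vehicle-treated controls.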

[4] = NCI Yeast Anticancer Drug Screen. Data for the mgt1 strain (AID 153); conditions: S. cerevisiae mgt1 mutant growth inhibition, hits give high values
Summary of the method: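 In the mgt1 strain, test compounds were added and growth inhibition was determined relative to vehicle-treated controls.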

[5] = NCI Yeast Anticancer Drug Screen. Data for the rad50 strain (AID 155);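 further: 0% = growth of vehicle-only cultures of the same strain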; conditions: S. cerevisiae rad50 strain growth inhibition, hits give high values
Summary of the method: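 DNA repair mutant yeast, compound exposure, growth read-out; inhibition is taken relative to vehicle.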

[6] = NCI Yeast Anticancer Drug Screen. Data for the mec2-1 strain (AID 157); conditions: S. cerevisiae mec2-1 strain, hits give high values
Summary of the method: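 Each compound was tested on mec2-1 yeast, a strain altered in DNA damage repair or cell cycle control. Growth inhibition is reported relative to vehicle.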

[7] = NCI Yeast Anticancer Drug Screen. Data for the rad14 strain (AID 159);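 further: 0% = growth of vehicle-treated control cultures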; conditions: S. cerevisiae rad14 strain growth inhibition, hits give high values
Summary of the method: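 DNA repair-defective yeast, compound-exposed; % growth inhibition derived by comparison with vehicle-treated controls.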

[8] = NCI Yeast Anticancer Drug Screen. Data for the sgs1 mgt1 strain (AID 161);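 further: 0% = growth of cultures given vehicle only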; conditions: S. cerevisiae sgs1 mgt1 strain, hits give high values
Summary of the method: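 Inhibition of yeast growth, normalised to vehicle-treated controls, is reported for a strain bearing genetic alterations in DNA damage repair.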

[9] = NCI Yeast Anticancer Drug Screen. Data for the CLN2oe strain (AID 163);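 further: 0% = growth of vehicle-only control cultures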; conditions: S. cerevisiae CLN2oe strain, hits give high values
Summary of the method: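 First, the altered yeast strain was treated with each compound; second, its growth was measured; finally, inhibition was derived by comparison with vehicle controls.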

[10] = NCI Yeast Anticancer Drug Screen. Data for the cln2 rad14 strain (AID 165);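 further: 0% = growth equal to vehicle treated cultures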; conditions: S. cerevisiae cln2 rad14 strain, hits give high values
Summary of the method: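 Test compounds were added to cln2 rad14 yeast cultures; inhibition of growth was then determined by comparison with vehicle treatment.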

[11] = NCI Yeast Anticancer Drug Screen. Data for the bub3 strain (AID 167); conditions: S. cerevisiae bub3 mutant strain, hits give high values
Summary of the method: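 In this screen, a yeast mutant lacking normal mitotic checkpoint function is challenged with compound. Relative growth versus vehicle gives the inhibition value.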

[12] = NCI Yeast Anticancer Drug Screen. Data for the wt2 strain (AID 169);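 further: 0% = growth of vehicle-treated yeast cultures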; conditions: S. cerevisiae wt2 strain growth inhibition, hits give high values
Summary of the method: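 The panel's yeast strains carry defined changes in DNA repair or cell cycle genes. Each strain is grown with compound, and growth loss is scored relative to vehicle.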

[13] = NCI Yeast Anticancer Drug Screen. Data for the mlh1 strain (AID 171);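 further: 0% = growth of vehicle-treated control cultures of the same strain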; conditions: S. cerevisiae mlh1 strain growth inhibition, hits give high values
Summary of the method: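 Inhibition values reflect reduced yeast growth in the presence of compound, referenced to vehicle controls, using a strain chosen for its alteration in DNA repair or cell cycle control.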

[14] = NCI Yeast Anticancer Drug Screen. Data for the sgs1 strain (AID 173);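 further: 0% = growth of vehicle-only control cultures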; conditions: S. cerevisiae sgs1 mutant, hits give high values
Summary of the method: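 Vehicle-treated cultures served as reference for growth inhibition of a yeast strain altered in DNA damage repair or cell cycle control after compound exposure.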

[15] = NCI Yeast Anticancer Drug Screen. Data for the mlh1 rad18 strain (AID 175); conditions: S. cerevisiae mlh1 rad18 strain growth inhibition, hits give high values
Summary of the method: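 Inhibition values reflect reduced growth of mutant yeast versus vehicle-treated controls following compound exposure; the mutations affect DNA damage repair.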

[16] = NCI Yeast Anticancer Drug Screen. Data for the rad18 strain (AID 177); conditions: S. cerevisiae rad18 mutant growth inhibition, hits give high values
Summary of the method: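 Steps: expose repair-mutant yeast to compound; measure growth; express as inhibition relative to vehicle control.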

[17] = at 5.0 µM (retest, dose inferred, filed as 0.5)
[18] = at 50.0 µM (retest, dose inferred, filed as 5.0)

Measured: growth inhibition

c1ccc2nc3c(nc2c1)sc1ccccc13
inactive: [1]; at 1.2 µM 13% | [2]; at 1.2 µM 1% | [2]; at 3.7 µM 4% | [2]; at 11.0 µM 17% | [2]; at 33.0 µM 27% | [2]; at 100.0 µM 23% | [3]; at 1.2 µM 41% | [4]; at 1.2 µM 2% | [4]; at 3.7 µM 2% | [4]; at 11.0 µM 10% | [4]; at 33.0 µM 20% | [4]; at 100.0 µM 18% | [5]; at 1.2 µM 13% | [5]; [17] 54% | [6]; at 1.2 µM 4% | [6]; at 3.7 µM 5% | [6]; [17] -32% | [6]; at 11.0 µM 41% | [6]; at 33.0 µM 42% | [6]; [18] 8% | [6]; at 50.0 µM 31.9% | [6]; at 100.0 µM 36% | [7]; at 1.2 µM 4% | [7]; at 3.7 µM 21% | [7]; at 11.0 µM 35% | [7]; at 33.0 µM 39% | [7]; at 100.0 µM 35% | [8]; [17] -52% | [8]; [18] -5% | [8]; at 50.0 µM 11.2% | [9]; at 1.2 µM -2% | [9]; at 3.7 µM 6% | [9]; at 11.0 µM 28% | [9]; at 33.0 µM 37% | [9]; at 100.0 µM 34% | [10]; [17] -29% | [10]; [18] 15% | [10]; at 50.0 µM 36% | [11]; at 1.2 µM 0% | [11]; at 3.7 µM 11% | [11]; [17] -40% | [11]; at 11.0 µM 41% | [11]; at 33.0 µM 47% | [11]; [18] 12% | [11]; at 50.0 µM 32.8% | [11]; at 100.0 µM 41% | [12]; at 1.2 µM -2% | [12]; at 3.7 µM 1% | [12]; at 11.0 µM 6% | [12]; at 33.0 µM 13% | [12]; at 100.0 µM 9% | [13]; at 1.2 µM 4% | [13]; at 3.7 µM 3% | [13]; at 11.0 µM 19% | [13]; at 33.0 µM 28% | [13]; at 100.0 µM 23% | [14]; at 1.2 µM -2% | [14]; at 3.7 µM 20% | [14]; at 11.0 µM 43% | [14]; at 33.0 µM 51% | [14]; at 100.0 µM 37% | [15]; [17] -71% | [15]; [18] 14% | [15]; at 50.0 µM 61.9% | [16]; at 1.2 µM 4% | [16]; at 3.7 µM 21% | [16]; at 11.0 µM 45% | [16]; at 33.0 µM 52% | [16]; at 100.0 µM 47%
active: [1]; at 3.7 µM 74% | [1]; at 11.0 µM 95% | [1]; at 33.0 µM 94% | [1]; at 100.0 µM 86% | [3]; at 3.7 µM 92% | [3]; at 11.0 µM 95% | [3]; at 33.0 µM 94% | [3]; at 100.0 µM 84% | [5]; at 3.7 µM 75% | [5]; at 11.0 µM 92% | [5]; at 33.0 µM 91% | [5]; [18] 78% | [5]; at 50.0 µM 92.8% | [5]; at 100.0 µM 82%

CC(CC/C(=N/O)c1ccccc1)(CC/C(=N\O)c1ccccc1)[N+](=O)[O-] (stereo not drawn)
active: [1]; at 100.0 µM 74% | [5]; at 100.0 µM 74% | [6]; at 50.0 µM 96.5% | [9]; at 100.0 µM 71% | [10]; at 50.0 µM 91.7% | [11]; at 50.0 µM 90.8%
inactive: [1]; at 1.2 µM 1% | [1]; at 3.7 µM 2% | [1]; at 11.0 µM -4% | [1]; at 33.0 µM 4% | [2]; at 1.2 µM -1% | [2]; at 3.7 µM -5% | [2]; at 11.0 µM -7% | [2]; at 33.0 µM 0% | [2]; at 100.0 µM 26% | [3]; at 1.2 µM -3% | [3]; at 3.7 µM 2% | [3]; at 11.0 µM -1% | [3]; at 33.0 µM 2% | [3]; at 100.0 µM 0% | [4]; at 1.2 µM -5% | [4]; at 3.7 µM -3% | [4]; at 11.0 µM -4% | [4]; at 33.0 µM -5% | [4]; at 100.0 µM 57% | [5]; at 1.2 µM 5% | [5]; at 3.7 µM 3% | [5]; [17] 4% | [5]; at 11.0 µM -1% | [5]; at 33.0 µM 4% | [5]; [18] 66% | [5]; at 50.0 µM 11.4% | [6]; at 1.2 µM -3% | [6]; at 3.7 µM -3% | [6]; [17] -11% | [6]; at 11.0 µM -5% | [6]; at 33.0 µM -5% | [6]; [18] 21% | [6]; at 100.0 µM 56% | [7]; at 1.2 µM -2% | [7]; at 3.7 µM 1% | [7]; at 11.0 µM -5% | [7]; at 33.0 µM -3% | [7]; at 100.0 µM 65% | [8]; [17] 0% | [8]; [18] 53% | [8]; at 50.0 µM 37% | [9]; at 1.2 µM -7% | [9]; at 3.7 µM -11% | [9]; at 11.0 µM -13% | [9]; at 33.0 µM -12% | [10]; [17] 2% | [10]; [18] 39% | [11]; at 1.2 µM -6% | [11]; at 3.7 µM -5% | [11]; [17] 8% | [11]; at 11.0 µM -9% | [11]; at 33.0 µM -9% | [11]; [18] 6% | [11]; at 100.0 µM 52%

Reference: PubChem BioAssay (NCI)
